Reference: PubChem BioAssay (EPA / NIEHS)
Records with an inconclusive call do not appear. Active and inactive are the calls of the source. The calls were made as follows, unless noted: active = hit-call score of the fitted dose curve at least 0.9, where 1 is the maximum; inactive = score below 0.9.

Legend:
[1] = target: Paired box protein Pax-6 (Homo sapiens) (UniProt P26367); assay: ATG_Pax6_CIS: Attagene CIS-FACTORIAL HepG2 Assay for human Paired Box 6 (PAX6) (AID 2282956); conditions: HepG2 CIS-FACTORIAL PAX6 reporter transcription, RNA readout; actives raise or lower the signal
Chain of Paired box protein Pax-6 (Homo sapiens) (P26367 whole entry, looked up): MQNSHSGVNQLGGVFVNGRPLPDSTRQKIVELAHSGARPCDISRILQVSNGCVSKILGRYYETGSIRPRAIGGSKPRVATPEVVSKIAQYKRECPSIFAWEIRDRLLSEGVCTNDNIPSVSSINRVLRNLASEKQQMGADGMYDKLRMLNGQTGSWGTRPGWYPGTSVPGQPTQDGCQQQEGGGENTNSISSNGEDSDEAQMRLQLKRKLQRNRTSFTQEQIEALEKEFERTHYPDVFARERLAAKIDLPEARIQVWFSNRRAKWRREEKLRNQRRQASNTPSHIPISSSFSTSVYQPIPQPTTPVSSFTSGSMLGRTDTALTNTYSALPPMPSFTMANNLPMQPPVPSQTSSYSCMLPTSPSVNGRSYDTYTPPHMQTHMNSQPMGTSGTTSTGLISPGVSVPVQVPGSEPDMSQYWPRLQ
In short: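 Read-out is reporter transcript level, measured by RT-PCR with fluorescent primer extension and capillary electrophoresis after 24 h dosing of transfected HepG2 cells. Activity in either direction fitted relative to DMSO control.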

[2] = ATG_PXRE_CIS: Attagene CIS-FACTORIAL HepG2 Assay for human Pregnane X Receptor Element (PXRE) (AID 2282957); conditions: HepG2 Attagene CIS-FACTORIAL PXRE reporter, mRNA; actives raise or lower the signal
In short: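 Endogenous transcription factor activity in HepG2 was gauged through induction of reporter mRNA driven by a cis-regulating promoter element, sampled 24 h post-treatment. Activity was fitted in both directions against DMSO negative control.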

[3] = ATG_RORE_CIS: Attagene CIS-FACTORIAL HepG2 Assay for human RAR-related Orphan Receptor Element (RORE) (AID 2282959); conditions: HepG2 Attagene cis-factorial RORE reporter, mRNA; actives raise or lower the signal
In short: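 Transfect HepG2 with MRTUs; treat 24 h; extract RNA; RT with oligo(dT); PCR with reporter-specific primers; 6-FAM primer extension; HpaI digest 2 h at 37 C; capillary electrophoresis. Fit vs DMSO, bidirectional.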

[4] = ATG_Sox_CIS: Attagene CIS-FACTORIAL HepG2 Assay for human SRY-box transcription factor (SOX) (AID 2282960); conditions: HepG2 Attagene cis-factorial SOX reporter, mRNA; actives raise or lower the signal
In short: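 Fluorescence-labelled cDNA fragments from reporter transcripts, sized by CE, give the signal. Cells: HepG2, transiently transfected with cis-regulated reporter units. Exposure 24 h; DMSO negative control; bidirectional curve fitting.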

[5] = target: Transcription factor Sp1 (Homo sapiens) (UniProt P08047); assay: ATG_Sp1_CIS: Attagene CIS-FACTORIAL HepG2 Assay for human Specificity Protein 1 (Sp1) (AID 2282961); conditions: HepG2 Sp1 cis-reporter transcription, actives raise or lower the signal
Chain of Transcription factor Sp1 (Homo sapiens) (P08047 whole entry, looked up): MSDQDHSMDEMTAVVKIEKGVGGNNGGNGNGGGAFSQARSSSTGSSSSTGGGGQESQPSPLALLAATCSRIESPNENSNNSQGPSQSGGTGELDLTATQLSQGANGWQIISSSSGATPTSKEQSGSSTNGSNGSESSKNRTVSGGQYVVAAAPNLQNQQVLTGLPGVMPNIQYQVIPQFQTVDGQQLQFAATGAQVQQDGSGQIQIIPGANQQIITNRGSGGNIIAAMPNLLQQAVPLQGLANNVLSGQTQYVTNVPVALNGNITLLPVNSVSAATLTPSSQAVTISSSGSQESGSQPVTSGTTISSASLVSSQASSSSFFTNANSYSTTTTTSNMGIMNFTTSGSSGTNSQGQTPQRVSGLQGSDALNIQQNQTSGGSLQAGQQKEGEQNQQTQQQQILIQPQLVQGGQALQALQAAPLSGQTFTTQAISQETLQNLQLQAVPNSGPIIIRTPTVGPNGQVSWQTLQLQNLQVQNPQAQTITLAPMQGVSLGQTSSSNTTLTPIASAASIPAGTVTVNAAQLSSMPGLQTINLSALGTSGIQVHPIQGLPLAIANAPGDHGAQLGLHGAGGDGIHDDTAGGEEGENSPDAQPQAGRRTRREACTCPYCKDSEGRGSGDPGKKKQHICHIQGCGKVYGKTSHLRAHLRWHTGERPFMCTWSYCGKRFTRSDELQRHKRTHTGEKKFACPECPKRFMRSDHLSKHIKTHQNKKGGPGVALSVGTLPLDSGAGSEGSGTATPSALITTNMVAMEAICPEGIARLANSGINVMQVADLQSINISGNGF
In short: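 Chemicals are dosed onto HepG2 cells transfected with multiple cis-promoter reporter constructs, and after 24 h reporter RNA is reverse-transcribed, PCR-amplified and resolved by capillary electrophoresis for fluorescence quantitation; activity is scored up or down against DMSO.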

[6] = ATG_SREBP_CIS: Attagene CIS-FACTORIAL HepG2 Assay for human Sterol Regulatory Element Binding (SREBP) (AID 2282962); conditions: HepG2 Attagene cis-factorial SREBP reporter, mRNA; actives raise or lower the signal
In short: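 Endogenous SREBP activity read as cis-element-driven reporter transcript in transiently transfected HepG2, 24 h post-dosing; quantified via RT-PCR plus capillary electrophoresis of fluorescent fragments. Gain or loss of signal fitted relative to DMSO baseline.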

[7] = target: Signal transducer and activator of transcription 3 (Homo sapiens) (UniProt P40763); assay: ATG_STAT3_CIS: Attagene CIS-FACTORIAL HepG2 Assay for human Signal Transducer and Activator of Transcription 3 (STAT3) (AID 2282963); conditions: HepG2, Attagene cis-factorial STAT3 reporter transcription; actives raise or lower the signal
Chain of Signal transducer and activator of transcription 3 (Homo sapiens) (P40763 whole entry, looked up): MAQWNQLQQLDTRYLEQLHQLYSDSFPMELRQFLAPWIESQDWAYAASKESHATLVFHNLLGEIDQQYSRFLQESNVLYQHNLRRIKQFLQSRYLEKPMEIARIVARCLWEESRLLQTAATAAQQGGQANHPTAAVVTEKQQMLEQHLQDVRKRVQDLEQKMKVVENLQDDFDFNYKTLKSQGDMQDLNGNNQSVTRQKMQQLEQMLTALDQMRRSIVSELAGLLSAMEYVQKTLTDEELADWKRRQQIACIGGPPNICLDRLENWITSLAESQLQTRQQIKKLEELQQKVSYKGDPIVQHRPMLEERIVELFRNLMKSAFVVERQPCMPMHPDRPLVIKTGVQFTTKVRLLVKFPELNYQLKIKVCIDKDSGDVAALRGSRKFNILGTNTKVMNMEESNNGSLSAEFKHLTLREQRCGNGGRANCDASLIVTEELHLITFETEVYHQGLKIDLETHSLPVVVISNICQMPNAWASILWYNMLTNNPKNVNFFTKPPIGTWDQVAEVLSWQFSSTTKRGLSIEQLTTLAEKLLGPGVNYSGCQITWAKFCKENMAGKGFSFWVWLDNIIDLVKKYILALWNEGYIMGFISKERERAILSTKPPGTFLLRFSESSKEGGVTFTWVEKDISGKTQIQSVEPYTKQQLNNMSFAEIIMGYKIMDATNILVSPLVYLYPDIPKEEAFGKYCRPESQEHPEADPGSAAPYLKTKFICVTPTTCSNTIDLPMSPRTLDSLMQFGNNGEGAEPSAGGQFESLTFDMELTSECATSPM
In short: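 Cis-factorial format: endogenous transcription factors in HepG2 drive transfected reporter units. After 24 h treatment, reporter RNA was reverse-transcribed, amplified, FAM-labelled and HpaI-digested before CE analysis; activity scored in both directions against DMSO.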

[8] = ATG_TA_CIS: Attagene CIS-FACTORIAL HepG2 Assay for human TA Basal Promoter (AID 2282964); conditions: HepG2 Attagene CIS-factorial TA basal promoter reporter; actives raise or lower the signal
In short: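 Transient MRTU transfection of HepG2 preceded 24 h compound exposure. Reporter mRNA levels were then read by RT-PCR with capillary electrophoresis, and this background-control endpoint was fitted bidirectionally to DMSO.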

[9] = ATG_TCF_b_cat_CIS: Attagene CIS-FACTORIAL HepG2 Assay for human T-Cell-Factor with beta-catenin (TCF/b-cat) (AID 2282965); conditions: HepG2 TCF/beta-catenin cis-reporter transcription, actives raise or lower the signal
In short: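 Measured: reporter mRNA in HepG2 transiently transfected with cis-promoter reporter units, 24 h after chemical addition. Fitting was bidirectional, DMSO as negative control.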

[10] = ATG_TAL_CIS: Attagene CIS-FACTORIAL HepG2 Assay for human TAL Basal Promoter (AID 2282966); conditions: HepG2 Attagene cis-factorial TAL promoter reporter; actives raise or lower the signal;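 also: background control endpoint measuring basal TAL promoter reporter mRNA not a specific factor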
In short: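 Endogenous transcription-factor activity is sensed in HepG2 cells through transfected cis-promoter reporter constructs. After 24 h dosing, reporter transcripts are quantified by RT-PCR and capillary electrophoresis. Gain or loss of signal is fitted relative to DMSO.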

[11] = ATG_TGFb_CIS: Attagene CIS-FACTORIAL HepG2 Assay for human Transforming Growth Factor (TGF) (AID 2282967); conditions: HepG2 Attagene CIS TGFb reporter, mRNA transcription; actives raise or lower the signal
In short: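 After a 24-hour incubation with compound, transfected HepG2 cells were lysed for RNA; reporter cDNA was amplified, fluorescently end-labeled and separated by CE. DMSO served as baseline for bidirectional fits.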

[12] = ATG_VDRE_CIS: Attagene CIS-FACTORIAL HepG2 Assay for human Vitamin D Receptor Element (VDRE) (AID 2282968); conditions: HepG2 VDRE cis-reporter transcription, actives raise or lower the signal
In short: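 Measures endogenous factor activity through cis-element-driven reporter transcripts in transiently transfected HepG2. Cells are treated 24 h; reporter mRNA is quantified by RT-PCR and capillary electrophoresis; fitting is bidirectional.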

[13] = target: X-box-binding protein 1 (Homo sapiens) (UniProt P17861); assay: ATG_Xbp1_CIS: Attagene CIS-FACTORIAL HepG2 Assay for human X-box Binding Protein 1 (XBP1) (AID 2282972); conditions: HepG2 XBP1 cis-element reporter, Attagene multiplex; actives raise or lower the signal
Chain of X-box-binding protein 1 (Homo sapiens) (P17861 whole entry, looked up): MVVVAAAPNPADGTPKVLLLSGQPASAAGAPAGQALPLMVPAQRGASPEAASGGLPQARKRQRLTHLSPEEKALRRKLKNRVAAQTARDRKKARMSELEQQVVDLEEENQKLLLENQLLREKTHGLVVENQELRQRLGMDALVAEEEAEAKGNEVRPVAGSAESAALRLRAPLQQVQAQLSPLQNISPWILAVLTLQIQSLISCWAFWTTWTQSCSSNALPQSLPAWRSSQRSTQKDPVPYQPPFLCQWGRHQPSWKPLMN
In short: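 Reporter transcripts were quantified by RT-PCR with fluorescent primer extension and capillary electrophoresis after 24 h chemical exposure. Cells: transiently transfected HepG2 carrying cis-regulated reporter constructs; data fitted bidirectionally relative to DMSO.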

[14] = ATG_M_19_TRANS: Attagene TRANS-FACTORIAL HepG2 Assay for M19 Transcription Factor (Internal Marker) (AID 2282974; active = hit-call score of the fitted dose curve at least 0.9, where 1 is the maximum); conditions: HepG2 Attagene TRANS-FACTORIAL M19 internal marker reporter
In short: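 Multiplexed TRANS format: HepG2 liver cells bearing transient GAL4-UAS reporter units, chemical treatment 24 h, reporter transcripts quantified by RT-PCR plus capillary electrophoresis. DMSO defines baseline.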

[15] = ATG_GAL4_TRANS: Attagene TRANS-FACTORIAL HepG2 Assay for GAL4 (Internal Marker) (AID 2282976; active = hit-call score of the fitted dose curve at least 0.9, where 1 is the maximum); conditions: HepG2 Attagene TRANS GAL4 internal marker reporter
In short: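 Fluorescence from capillary electrophoresis of labelled RT-PCR products quantifies reporter mRNA induction after 24 h dosing of HepG2 cells carrying transfected GAL4-UAS reporter transcription units. Vehicle DMSO serves as baseline.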

[16] = target: Estrogen receptor (Homo sapiens) (UniProt P03372); assay: ATG_ERa_TRANS: Attagene TRANS-FACTORIAL HepG2 Assay for human Estrogen Receptor alpha (ERa) (AID 2282970; active = hit-call score of the fitted dose curve at least 0.9, where 1 is the maximum); conditions: HepG2 Attagene TRANS ERa GAL4 reporter, mRNA
Chain of Estrogen receptor (Homo sapiens) (P03372 whole entry, looked up, the tested form may be a part): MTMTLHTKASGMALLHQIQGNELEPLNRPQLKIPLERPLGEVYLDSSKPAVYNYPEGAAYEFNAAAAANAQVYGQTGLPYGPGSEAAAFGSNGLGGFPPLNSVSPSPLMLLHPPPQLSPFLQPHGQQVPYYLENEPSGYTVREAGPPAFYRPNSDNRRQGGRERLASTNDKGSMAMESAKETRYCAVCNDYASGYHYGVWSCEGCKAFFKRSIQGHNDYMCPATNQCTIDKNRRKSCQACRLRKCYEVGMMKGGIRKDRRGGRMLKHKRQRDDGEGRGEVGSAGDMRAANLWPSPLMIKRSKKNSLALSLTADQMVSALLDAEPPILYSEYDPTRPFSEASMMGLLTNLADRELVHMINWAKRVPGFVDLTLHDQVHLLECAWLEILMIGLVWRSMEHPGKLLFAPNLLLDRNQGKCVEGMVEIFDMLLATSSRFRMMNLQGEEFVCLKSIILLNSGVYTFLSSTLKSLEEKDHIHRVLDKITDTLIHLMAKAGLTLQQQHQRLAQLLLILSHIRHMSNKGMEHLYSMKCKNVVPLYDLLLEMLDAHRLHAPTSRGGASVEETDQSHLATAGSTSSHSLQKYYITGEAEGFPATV
In short: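 Transfected HepG2 cells carrying GAL4-UAS-driven reporter units were dosed for 24 hours. Total RNA was reverse-transcribed, reporter sequences PCR-amplified, FAM-labelled, HpaI-digested and resolved by capillary electrophoresis. Increases over DMSO control defined activity.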

[17] = target: Steroid hormone receptor ERR1 (Homo sapiens) (UniProt P11474); assay: ATG_ERRa_TRANS: Attagene TRANS-FACTORIAL HepG2 Assay for human Estrogen-Related Receptor alpha (ERRa) (AID 2282971; active = hit-call score of the fitted dose curve at least 0.9, where 1 is the maximum); conditions: HepG2 Attagene TRANS reporter, ERRa transactivation
Chain of Steroid hormone receptor ERR1 (Homo sapiens) (P11474 whole entry, looked up, the tested form may be a part): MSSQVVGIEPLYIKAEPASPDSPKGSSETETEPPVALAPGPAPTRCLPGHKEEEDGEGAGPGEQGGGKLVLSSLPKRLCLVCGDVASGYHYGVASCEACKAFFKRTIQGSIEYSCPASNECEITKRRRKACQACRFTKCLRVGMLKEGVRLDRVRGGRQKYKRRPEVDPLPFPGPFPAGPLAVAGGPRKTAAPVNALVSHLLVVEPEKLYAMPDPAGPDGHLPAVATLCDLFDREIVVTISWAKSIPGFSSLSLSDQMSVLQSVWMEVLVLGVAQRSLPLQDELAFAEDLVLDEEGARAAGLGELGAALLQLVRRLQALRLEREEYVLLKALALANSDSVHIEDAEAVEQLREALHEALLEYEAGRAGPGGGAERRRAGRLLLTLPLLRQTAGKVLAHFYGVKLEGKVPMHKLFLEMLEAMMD
In short: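 HepG2 cells were transiently transfected with multiple GAL4-UAS reporter units, then dosed with compound for 24 h. Total RNA was reverse-transcribed, reporter cDNA PCR-amplified and fluorescently labelled, and fragments resolved by capillary electrophoresis; induction was compared with DMSO.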

[18] = ATG_PPRE_CIS: Attagene CIS-FACTORIAL HepG2 Assay for human Peroxisome Proliferator-activated Response Element (PPRE) (AID 2282958); conditions: HepG2 PPRE cis-element reporter, Attagene transcription factor profiling; actives raise or lower the signal
In short: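 DMSO served as negative control and baseline for bidirectional curve fitting. Signal came from PPRE-regulated reporter mRNA in HepG2 cells, measured 24 h post-dosing by RT-PCR, 6-FAM primer extension and capillary electrophoresis.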

Measured: AC50

CCOc1ccc(NC(C)=O)cc1
not listed: [16] | [17] | [18]
inactive: all other assays above

O=C(O)c1ccco1
not listed: [3] | [11] | [12] | [14] | [15] | [17] | [18]
inactive: all other assays above

c1ccc(Cc2ccccc2)cc1
not listed: [2] | [14] | [17] | [18]
inactive: all other assays above

OC[C@@H](O)[C@H](O)[C@@H](O)[C@@H](O)CO
active: [2] 37.2 µM | [16] 13.8 µM
not listed: [10] | [15] | [18]
inactive: all other assays above

O=C(OCc1ccccc1)c1ccccc1O
active: [2] 77.9 µM | [6] 128 µM | [16] 43 µM
not listed: [12] | [14] | [15] | [17] | [18]
inactive: all other assays above

C=C(C)C(=O)OCCC[Si](OC)(OC)OC
not listed: [2] | [8] | [12] | [15] | [17]
inactive: all other assays above

O=[N+]([O-])c1cc(N(CCO)CCO)ccc1NCCO
not listed: [9] | [10] | [13] | [15] | [16] | [17] | [18]
inactive: all other assays above

O=C(O)CS
not listed: [2] | [12] | [15] | [16]
inactive: all other assays above

OCC=Cc1ccccc1
active: [2] 33.1 µM
not listed: [3] | [10] | [15] | [16] | [17] | [18]
inactive: all other assays above
